# Several values for one entry are separate records, joined by “and”; a condition that tells them apart may be missing. Equal values may be shown once. Among all 5,500 compounds or so, about 2,000 (36%) were called active. About 18% were inconclusive and are not listed. The list shows a part of the results. Unmarked numbers belong to inactive results. No stated cut-off is given here; in the data, active means normalized growth mostly below about 0.91 (no sharp cut-off); inconclusive means no clear call, values can overlap the other calls; inactive means mostly above about 0.92.
# Assay: chemical genetic growth profiling, strain panel (AID 1159580);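 further: tested at 20 µM; growth read once vehicle control cultures reached saturation at 30 °C; 1 = growth at the plate median or of vehicle wells; lower values mean less growth of the strain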
# Conditions: S. cerevisiae deletion strains, growth OD
compound,measurement,setting,value
CC1(C)C(=O)C=C[C@@]2(C)C1C=C[C@]1(C)C2CC[C@@]2(C)[C@H](c3ccoc3)OC(=O)C3OC321 (some centres not stated),normalized growth,"locus YAL013W, strain DEP1, hits give low values",0.949
same,normalized growth,"locus YAL021C, strain ccr4, hits give low values",1.02
same,normalized growth,"locus YAL026C, strain drs2, hits give low values",0.972
same,normalized growth,"locus YAL030W, strain snc1, hits give low values",0.985
same,normalized growth,"locus YBL061C, strain skt5, hits give low values",0.974
same,normalized growth,"locus YBR009C, strain hhf1, hits give low values",0.915
same,normalized growth,"locus YBR021W, strain FUR4, hits give low values",1.01
same,normalized growth,"locus YBR023C, strain chs3, hits give low values",0.981
same,normalized growth,"locus YBR171W, strain sec66, hits give low values",0.971
same,normalized growth,"locus YBR229C, strain ROT2, hits give low values",0.986
same,normalized growth,"locus YBR231C, strain swc5, hits give low values",1
same,normalized growth,"locus YBR279W, strain paf1, hits give low values",0.964
same,normalized growth,"locus YCL011C, strain gbp2, hits give low values",0.981
same,normalized growth,"locus YCL016C, strain dcc1, hits give low values",0.98
same,normalized growth,"locus YCL029C, strain bik1, hits give low values",0.986
same,normalized growth,"locus YCL061C, strain MRC1, hits give low values",0.971
same,normalized growth,"locus YCL069W, strain vba3, hits give low values",1
same,normalized growth,"locus YCR088W, strain abp1, hits give low values",1
same,normalized growth,"locus YDL005C, strain med2, hits give low values",0.988
same,normalized growth,"locus YDL035C, strain GPR1, hits give low values",0.979
same,normalized growth,"locus YDL040C, strain nat1, hits give low values",1
same,normalized growth,"locus YDL074C, strain BRE1, hits give low values",0.862
same,normalized growth,"locus YDL101C, strain DUN1, hits give low values",0.957
same,normalized growth,"locus YDL134C, strain PPH21, hits give low values",0.948
same,normalized growth,"locus YDL185W, strain tfp1, hits give low values",0.998
same,normalized growth,"locus YDL192W, strain arf1, hits give low values",0.94
same,normalized growth,"locus YDR001C, strain nth1, hits give low values",0.991
same,normalized growth,"locus YDR069C, strain doa4, hits give low values",1
same,normalized growth,"locus YDR101C, strain arx1, hits give low values",0.978
same,normalized growth,"locus YDR137W, strain rgp1, hits give low values",0.663 (active)
same,normalized growth,"locus YDR150W, strain NUM1, hits give low values",0.996
same,normalized growth,"locus YDR159W, strain sac3, hits give low values",0.843 (active)
same,normalized growth,"locus YDR162C, strain NBP2, hits give low values",0.888
same,normalized growth,"locus YDR195W, strain ref2",1.02
same,normalized growth,"locus YDR297W, strain sur2, hits give low values",0.985
same,normalized growth,"locus YDR318W, strain mcm21, hits give low values",0.939
same,normalized growth,"locus YDR334W, strain swr1, hits give low values",0.983
same,normalized growth,"locus YDR335W, strain msn5, hits give low values",0.998
same,normalized growth,"locus YDR388W, hits give low values",0.984
same,normalized growth,"locus YDR392W, strain spt3, hits give low values",0.314 (active)
same,normalized growth,"locus YDR502C, strain sam2, hits give low values",0.948
same,normalized growth,"locus YEL003W, strain gim4, hits give low values",0.979
same,normalized growth,"locus YEL037C, strain rad23, hits give low values",0.992
same,normalized growth,"locus YEL061C, strain CIN8 (second series), hits give low values",0.997
same,normalized growth,"locus YEL061C, strain CIN8, hits give low values",0.983
same,normalized growth,"locus YER015W, strain faa2, hits give low values",0.985
same,normalized growth,"locus YER016W, strain bim1, hits give low values",0.993
same,normalized growth,"locus YER110C, hits give low values",0.986
same,normalized growth,"locus YER111C, strain swi4, hits give low values",0.994
same,normalized growth,"locus YER155C, strain BEM2 (second series), hits give low values",0.894
same,normalized growth,"locus YER155C, strain BEM2, hits give low values",0.953
same,normalized growth,"locus YER167W, strain BCK2, hits give low values",0.976
same,normalized growth,"locus YFR010W, strain ubp6, hits give low values",1
same,normalized growth,"locus YGL078C, strain dbp3, hits give low values",0.993
same,normalized growth,"locus YGL086W, strain mad1, hits give low values",0.948
same,normalized growth,"locus YGL167C, strain pmr1, hits give low values",0.967
same,normalized growth,"locus YGL173C, strain kem1, hits give low values",0.97
same,normalized growth,"locus YGL227W, strain vid30, hits give low values",0.991
same,normalized growth,"locus YGL240W, strain doc1, hits give low values",1.02
same,normalized growth,"locus YGL248W, strain PDE1, hits give low values",0.974
same,normalized growth,"locus YGL253W, strain hxk2, hits give low values",0.992
same,normalized growth,"locus YGR135W, strain pre9, hits give low values",0.953
same,normalized growth,"locus YGR252W, strain gcn5, hits give low values",0.912
same,normalized growth,"locus YHR013C, strain ard1, hits give low values",0.916
same,normalized growth,"locus YHR027C, strain rpn1, hits give low values",0.971
same,normalized growth,"locus YHR030C, strain SLT2, hits give low values",0.915
same,normalized growth,"locus YHR079C, strain IRE1 (second series), hits give low values",0.977
same,normalized growth,"locus YHR079C, strain IRE1, hits give low values",0.943
same,normalized growth,"locus YHR094C, strain hxt1, hits give low values",0.989
same,normalized growth,"locus YHR129C, strain ARP1, hits give low values",0.926
same,normalized growth,"locus YHR142W, strain chs7, hits give low values",0.987
same,normalized growth,"locus YHR200W, strain rpn10, hits give low values",0.986
same,normalized growth,"locus YIL066C, strain RNR3, hits give low values",0.897
same,normalized growth,"locus YIL073C, strain SPO22, hits give low values",0.953
same,normalized growth,"locus YIL125W, strain kgd1, hits give low values",0.993
same,normalized growth,"locus YIR030C, strain dcg1, hits give low values",0.98
same,normalized growth,"locus YJL092W, strain hpr5, hits give low values",0.997
same,normalized growth,"locus YJL095W, strain BCK1 (second series), hits give low values",0.967
same,normalized growth,"locus YJL095W, strain BCK1, hits give low values",0.799 and 0.923
same,normalized growth,"locus YJL115W, strain asf1, hits give low values",1
same,normalized growth,"locus YJL129C, strain trk1, hits give low values",0.867 (active)
same,normalized growth,"locus YJL134W, strain LCB3, hits give low values",0.997
same,normalized growth,"locus YJL154C, strain vps35, hits give low values",0.995
same,normalized growth,"locus YJL164C, strain tpk1, hits give low values",0.967
same,normalized growth,"locus YJL166W, strain qcr8, hits give low values",0.919
same,normalized growth,"locus YJL168C, strain set2, hits give low values",0.964
same,normalized growth,"locus YJL187C, strain SWE1 (second series), hits give low values",0.951
same,normalized growth,"locus YJL187C, strain SWE1, hits give low values",0.987
same,normalized growth,"locus YJR066W, strain TOR1, hits give low values",0.894
same,normalized growth,"locus YKL009W, strain mrt4, hits give low values",0.995
same,normalized growth,"locus YKL068W, hits give low values",0.998
same,normalized growth,"locus YKL085W, strain MDH1 (second series), hits give low values",0.985
same,normalized growth,"locus YKL085W, strain MDH1, hits give low values",0.985
same,normalized growth,"locus YKL160W, strain elf1, hits give low values",0.973
same,normalized growth,"locus YKL190W, strain CNB1, hits give low values",0.992
same,normalized growth,"locus YKR001C, strain vps1, hits give low values",0.949
same,normalized growth,"locus YKR026C, strain gcn3, hits give low values",0.995
same,normalized growth,"locus YKR091W, strain srl3, hits give low values",0.992
same,normalized growth,"locus YLL001W, strain dnm1, hits give low values",0.99
same,normalized growth,"locus YLL026W, hits give low values",0.986
same,normalized growth,"locus YLL041C, strain sdh2, hits give low values",0.989
same,normalized growth,"locus YLR027C, strain aat2, hits give low values",0.959
same,normalized growth,"locus YLR039C, strain RIC1, hits give low values",0.624 (active)
same,normalized growth,"locus YLR058C, strain SHM2, hits give low values",0.97
same,normalized growth,"locus YLR102C, strain apc9, hits give low values",0.992
same,normalized growth,"locus YLR113W, strain HOG1, hits give low values",0.957
same,normalized growth,"locus YLR221C, strain rsa3, hits give low values",0.959
same,normalized growth,"locus YLR258W, strain gsy2, hits give low values",0.997
same,normalized growth,"locus YLR262C, strain YPT6 (second series), hits give low values",0.67 (active)
same,normalized growth,"locus YLR268W, strain sec22, hits give low values",0.911
same,normalized growth,"locus YLR320W, strain mms22, hits give low values",0.838 (active)
same,normalized growth,"locus YLR330W, strain CHS5, hits give low values",0.954
same,normalized growth,"locus YLR342W, strain FKS1, hits give low values",0.924
same,normalized growth,"locus YLR357W, strain rsc2, hits give low values",1.03
same,normalized growth,"locus YLR370C, strain arc18, hits give low values",0.988
same,normalized growth,"locus YLR371W, strain rom2, hits give low values",0.933
same,normalized growth,"locus YLR384C, strain iki3, hits give low values",0.99
same,normalized growth,"locus YLR418C, strain cdc73, hits give low values",0.655 (active)
same,normalized growth,"locus YML016C, strain PPZ1, hits give low values",0.991
same,normalized growth,"locus YML032C, strain rad52, hits give low values",0.944
same,normalized growth,"locus YML120C, strain ndi1, hits give low values",0.994
same,normalized growth,"locus YML124C, strain tub3, hits give low values",0.983
same,normalized growth,"locus YMR058W, strain fet3, hits give low values",0.976
same,normalized growth,"locus YMR078C, strain ctf18, hits give low values",0.956
same,normalized growth,"locus YMR125W, strain sto1, hits give low values",0.969
same,normalized growth,"locus YMR129W, hits give low values",0.984
same,normalized growth,"locus YMR205C, strain PFK2, hits give low values",0.841 (active)
same,normalized growth,"locus YMR223W, strain ubp8, hits give low values",0.963
same,normalized growth,"locus YMR231W, strain pep5, hits give low values",0.964
same,normalized growth,"locus YMR307W, strain GAS1, hits give low values",0.81
same,normalized growth,"locus YNL067W, strain RPL9B, hits give low values",0.973
same,normalized growth,"locus YNL071W, strain lat1, hits give low values",0.695 (active)
same,normalized growth,"locus YNL183C, strain NPR1, hits give low values",0.921
same,normalized growth,"locus YNL209W, strain ssb2, hits give low values",0.984
same,normalized growth,"locus YNL233W, strain BNI4, hits give low values",0.955
same,normalized growth,"locus YNL248C, strain rpa49, hits give low values",0.978
same,normalized growth,"locus YNL250W, strain rad50, hits give low values",0.987
same,normalized growth,"locus YNL271C, strain bni1, hits give low values",0.983
same,normalized growth,"locus YNL298W, strain CLA4, hits give low values",0.989
same,normalized growth,"locus YNL307C, strain MCK1, hits give low values",0.867 (active)
same,normalized growth,"locus YNL322C, strain KRE1 (second series), hits give low values",1.01
same,normalized growth,"locus YNL322C, strain KRE1, hits give low values",0.983
same,normalized growth,"locus YNR049C, strain mso1, hits give low values",0.985
same,normalized growth,"locus YNR052C, strain pop2, hits give low values",0.951
same,normalized growth,"locus YOL006C, strain TOP1, hits give low values",0.959
same,normalized growth,"locus YOL012C, strain htz1",0.78
same,normalized growth,"locus YOL147C, strain pex11, hits give low values",0.961
same,normalized growth,"locus YOR001W, strain rrp6, hits give low values",0.991
same,normalized growth,"locus YOR061W, strain CKA2, hits give low values",0.983
same,normalized growth,"locus YOR069W, strain VPS5, hits give low values",0.992
same,normalized growth,"locus YOR070C, strain gyp1, hits give low values",0.952
same,normalized growth,"locus YOR080W, strain dia2, hits give low values",0.992
same,normalized growth,"locus YOR083W, strain WHI5, hits give low values",0.977
same,normalized growth,"locus YOR106W, strain vam3, hits give low values",0.972
same,normalized growth,"locus YOR136W, strain idh2, hits give low values",0.979
same,normalized growth,"locus YOR144C, strain elg1, hits give low values",0.957
same,normalized growth,"locus YOR184W, strain ser1, hits give low values",0.715 (active)
same,normalized growth,"locus YOR231W, strain MKK1, hits give low values",0.936
same,normalized growth,"locus YOR265W, strain rbl2, hits give low values",0.986
same,normalized growth,"locus YOR270C, strain vph1, hits give low values",0.905
same,normalized growth,"locus YOR290C, strain snf2, hits give low values",0.938
same,normalized growth,"locus YOR316C, strain cot1, hits give low values",0.983
same,normalized growth,"locus YPL051W, strain arl3, hits give low values",0.945
same,normalized growth,"locus YPL078C, strain atp4, hits give low values",0.979
same,normalized growth,"locus YPL106C, strain sse1, hits give low values",0.942
same,normalized growth,"locus YPL240C, strain hsp82, hits give low values",0.985
same,normalized growth,"locus YPL256C, strain CLN2, hits give low values",0.92
same,normalized growth,"locus YPR119W, strain clb2, hits give low values",0.979
same,normalized growth,"locus YPR141C, strain kar3, hits give low values",0.977
same,normalized growth,"locus YPR163C, strain tif3, hits give low values",0.938
same,normalized growth,"locus YPR167C, strain met16, hits give low values",0.973
same,normalized growth,"strain wtn01, hits give low values",0.952

# Reference: PubChem BioAssay AID1159580 (chemical genetic matrix, 2015)
